TIM10 inh = TIM10 yeast growth inhibition; S. cerevisiae TIM10 strain growth, BacTiter-Glo luminescence, 24 h; inhibition, % at 10 µM; 330,000 tested, 1.4% active;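 active means inhibition of 40% or more at the single tested concentration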;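 further: wild-type TIM10 isogenic control strain grown at permissive 25 °C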
NALP3 yeast inh = NALP3 inhibition in yeast; Yeast reconstituted NLRP3/ASC/caspase-1, beta-gal luminescence, 24 h; inhibition, % at 10 µM; 330,000 tested, 0.39% active; AID 2825;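 active means inhibition of 50% or more; inactive means inhibition below 50%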;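 further: plate controls were induced DMSO wells for no effect and uninduced yeast grown without galactose for full effect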
tim23-1 inh = tim23-1 yeast growth inhibition; 330,000 tested, 1.3% active; S. cerevisiae tim23-1 growth, BacTiter-Glo luminescence, 24 h; inhibition, % at 20 µM; AID 463212;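 active means growth inhibition of the mutant yeast at or above 50%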;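 further: temperature-sensitive mutant grown at 25 °C; plate controls were DMSO-treated mutant yeast for no effect and medium wells lacking yeast for full effect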
PfHsp90 set2 = growth inhibition of yeast expressing Plasmodium Hsp90; S. cerevisiae expressing PfHsp90, BacTiter-Glo ATP, 48 h; yeast lacking PDR1 and PDR3 efflux regulators; 310,000 tested, 0.32% active; inhibition, % at 9.4 µM;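 active means every replicate shows inhibition above about 80%, whatever the replicate mean, limit read from the data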;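 further: 0% = DMSO neutral controls and 100% = 20 µM radicicol positive controls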
tim10-1 inh = inhibits growth of tim10-1 mutant yeast | S. cerevisiae tim10-1 ts strain growth, BacTiter-Glo, 24 h | inhibition, % at 20 µM | 330,000 tested, 2.2% active;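 active means inhibition of at least 40%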;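 further: mutant grown at 25 °C; 0% = DMSO wells with yeast and 100% = wells holding no yeast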
TIM10 conf = TIM10 yeast growth inhibition, confirmed. 4,600 tested, 63% active. inhibition, % at 10 µM. S. cerevisiae tim10 strain growth, BacTiter-Glo luminescence, 24 h. shares compounds with TIM10 inh;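 active means inhibition of yeast growth at or above a set limit in either of two replicates at 10 µM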;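 further: this counterscreen used the strain with wild-type TIM10; 0% = yeast with DMSO and 100% = medium wells lacking yeast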
The depositor's hits bear a star. Most compounds without a hit are left out; they make up all but 3.7% or so of the library.

Results for CCCn1c(C(C)Nc2nc(-c3ccc(Cl)c([N+](=O)[O-])c3)cs2)nc2cc(Cl)c(N3CCCCC3)cc21 (stereo not drawn) ?
TIM10 inh: 14; NALP3 yeast inh: 17; tim23-1 inh: 16; PfHsp90 set2: 6; tim10-1 inh: 10

How did C=CCn1c(SCc2c(Cl)cccc2Cl)nnc1-c1cccnc1 do in these assays?
TIM10 inh: 41*; NALP3 yeast inh: -2; tim23-1 inh: 27; PfHsp90 set2: -3; tim10-1 inh: 39; TIM10 conf: 17

What do the screens show for `N#C/C(=C\c1ccc(C#N)cc1)C(=O)N1CCCC1`?
TIM10 inh: 50*; NALP3 yeast inh: -2; tim23-1 inh: 47; tim10-1 inh: 38; TIM10 conf: 34*

What do the screens show for `COc1ccc(CN2CCN(c3ncnc4scc(-c5ccc(F)cc5)c34)CC2)cc1`?
TIM10 inh: 42*; NALP3 yeast inh: 0; tim23-1 inh: 48; PfHsp90 set2: -4; tim10-1 inh: 35; TIM10 conf: 45*

Results for Cc1cc(C)nc(SCc2cc(=O)c(OC(=O)c3ccco3)co2)n1 ?
TIM10 inh: 42*; NALP3 yeast inh: 14; tim23-1 inh: 37; PfHsp90 set2: -8; tim10-1 inh: 18; TIM10 conf: 37*

What do the screens show for `N#CC(Nc1ccccc1)c1ccccc1OCc1ccccc1` (stereo not drawn)?
TIM10 inh: 42*; NALP3 yeast inh: 17; tim23-1 inh: 32; tim10-1 inh: 18; TIM10 conf: 15

How did CCOc1ccc(CCNC(=O)CCNS(=O)(=O)c2ccc(Br)cc2)cc1OCC do in these assays?
TIM10 inh: 10; NALP3 yeast inh: 7; tim23-1 inh: 14; PfHsp90 set2: -33; tim10-1 inh: 14

Results for O=C1C(Nc2cccc(O)c2)=C(N2CCCCC2)C(=O)c2ccccc21 ?
TIM10 inh: 46*; NALP3 yeast inh: -2; tim23-1 inh: 17; PfHsp90 set2: -20; tim10-1 inh: 11; TIM10 conf: 40*

What do the screens show for `Cc1ccc(C)c(N2CCN(C(=O)C3CCN(S(=O)(=O)c4cccc5nsnc45)CC3)CC2)c1`?
TIM10 inh: 40*; NALP3 yeast inh: 21; tim23-1 inh: -1; PfHsp90 set2: -10; tim10-1 inh: 36; TIM10 conf: 32*

Results for CCC(C)(C)n1nnnc1C(c1ccc2ncccc2c1)N1CCCCCC1 (stereo not drawn) ?
TIM10 inh: 43*; NALP3 yeast inh: 9; tim23-1 inh: 42; PfHsp90 set2: -18; tim10-1 inh: 35; TIM10 conf: -22

How did Cc1cc(C)c(S(=O)(=O)N2CCC(C(=O)NCc3ccc(Cl)cc3Cl)CC2)c(C)c1 do in these assays?
TIM10 inh: 56*; NALP3 yeast inh: 48; tim23-1 inh: 30; PfHsp90 set2: 127*; tim10-1 inh: 29; TIM10 conf: 51*

What do the screens show for `O=[N+]([O-])c1cccc(/C=N/NC2=NCCCCC2)c1`?
TIM10 inh: 4; NALP3 yeast inh: 20; tim23-1 inh: 5; PfHsp90 set2: 9; tim10-1 inh: -11

Results for COc1ccc(/C=C/C(=O)Nc2ccc(NC(C)=O)cc2)cc1S(=O)(=O)N1CCOCC1 ?
TIM10 inh: 96*; NALP3 yeast inh: 9; tim23-1 inh: 3; PfHsp90 set2: -14; tim10-1 inh: 10; TIM10 conf: -18

How did CCCCCCCC/C=C\CCCCCCCC(=O)O do in these assays?
TIM10 inh: -22; NALP3 yeast inh: 14; tim23-1 inh: 2; PfHsp90 set2: -25; tim10-1 inh: -4

How did Cc1ccc(Sc2cnn(-c3ccccc3)c(=O)c2Cl)cc1 do in these assays?
TIM10 inh: 52*; NALP3 yeast inh: 15; tim23-1 inh: 44; PfHsp90 set2: -11; tim10-1 inh: 39; TIM10 conf: 46*

Results for COc1ccc(/C(C)=N/NC(=O)c2cccc(S(=O)(=O)N3CCCC3)c2)c(O)c1 ?
TIM10 inh: 8; NALP3 yeast inh: 16; tim23-1 inh: -1; PfHsp90 set2: 2; tim10-1 inh: 18

What do the screens show for `C=CCNC(=S)NNC(=O)c1cc(-c2cccnc2)nc2ccccc12`?
TIM10 inh: 13; NALP3 yeast inh: 14; tim23-1 inh: 14; PfHsp90 set2: 9; tim10-1 inh: 11

How did CCOC(=O)c1cc2c(ccc3ccccc32)oc1=O do in these assays?
TIM10 inh: 47*; NALP3 yeast inh: 6; tim23-1 inh: 26; PfHsp90 set2: -19; tim10-1 inh: 22; TIM10 conf: 49*

Source: PubChem
